Calls of active or inactive are those of the source. Unless noted, how the calls were made is not given here.

The nature of assay [1]: HepG2 liver cancer cell viability effects, profiling panel, resazurin fluorescence, 24 h, PK04 Diversity Set (AID 1172). As to conditions: higher = more signal. On the technique in general: The colour change of resazurin is a common sign of viable cells or microbes.
Assay [2] in a line: basal S. cerevisiae growth modulation, no modifier, primary screen, OD600, strain BY4716, 24 h, basal condition (AID 1173). As to conditions: OD600, 24 h, higher = more signal, called active from +8 up or from −8 down.
Assay [3] in a line: MM1S myeloma cell viability, profiling panel, resazurin fluorescence, basal, 24 h, PK04 Diversity Set (AID 1174). As to conditions: higher = more signal, called active from +8 up or from −8 down.
Assay [4] deals with Dihydroorotate dehydrogenase (quinone), mitochondrial (Plasmodium falciparum (isolate 3D7)) (UniProt Q08210). Put plainly: PfDHODH enzyme inhibitors, primary screen, biochemical, C-terminal His tag, absorbance 600 nm (AID 1175).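 Further: recombinant parasite enzyme with a five histidine tag at its C terminus.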 As to conditions: DCIP absorbance 600 nm, higher = more signal, called active from +8 up or from −8 down.
Assay [5] is described as follows: P. aeruginosa biofilm formation inhibitors, primary screen, strain PAO1, LB-PBS medium, absorbance 600 nm (AID 1176). As to conditions: P. aeruginosa PAO1 growth/biofilm, A600, 12 h; higher = more signal.
Assay [6] can be described thus: S. cerevisiae RM11-1a growth modifiers, primary screen, strain RM11-1a, OD600, basal, 24 h (AID 1177).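 Further: cultures grown under basal conditions with no added stressor.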 As to conditions: OD600, 24 h, higher = more signal, called active from +8 up or from −8 down.
Assay [7] can be described thus: E. coli acrAB mutant growth effects, primary screen, E. coli filamentation inducers, strain DRC39, OD650, 24 h (AID 1178).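 Further: growth measured as culture turbidity by optical density at 650 nm.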 Conditions: higher = more signal, called active from +8 up or from −8 down.
Assay [8] can be described thus: E. coli acrAB mutant growth effects, primary screen, E. coli filamentation inducers, strain DRC39, OD650, 48 h (AID 1179).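 Further: screen aims at cell division blockers that make cells filament.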 As to conditions: E. coli DRC39 delta-acrAB growth, higher = more signal, called active from +8 up or from −8 down.
A short description of assay [9]: RPMI8226 myeloma cell viability, profiling panel, resazurin fluorescence, basal, 24 h, PK04 Diversity Set (AID 1180).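 Further: RPMI8826 multiple myeloma cell line at 5000 cells per well.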 As to conditions: higher = more signal.
In assay [10] the target is E3 ubiquitin-protein ligase XIAP (Homo sapiens) (UniProt P98170). The experiment in a line: XIAP binders, primary screen, biophysical, small-molecule microarray, fluorescence 635 nm (AID 1181).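 Further: score merges 667 nm emission and signal to noise over triplicate slides.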 Conditions: small-molecule microarray binding, higher = more signal.
For assay [11], the system named is XIP peptide (Xip251-270) binding. Put plainly: small-molecule binders of XIP peptide, primary screen, biochemical, small-molecule microarray, fluorescence 635/667 nm, 0.1 µg/mL protein (AID 1182). As to conditions: fluorescent protein binding, 635 nm, higher = more signal, called active from +8 up or from −8 down.
The next assay concerns XIP peptide (Xip251-270). The experiment in a line: small-molecule binders of XIP peptide, primary screen, biochemical, small-molecule microarray, fluorescence 635/667 nm, 0.5 µg/mL protein (AID 1183). Conditions: small-molecule microarray binding, fluorescence 635 nm; higher = more signal.
Assay [12] can be described thus: Plasmodium falciparum growth inhibition, primary screen, strain 3D7, DAPI fluorescence, 100 nL (AID 1184).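 Further: parasites grown inside human red blood cells in medium with human serum.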 Conditions: P. falciparum 3D7 growth, 3 d, higher = more signal.
Assay [13] has as its target Homeobox protein Hox-A13 (Mus musculus) (UniProt Q62424). Put plainly: inhibitors of HoxA13-DNA binding, primary screen, biochemical, fluorescence polarization, labeled oligonucleotide (AID 1185). Conditions: 15 min, higher = more signal, called active from +8 up or from −8 down. A general note: Fluorescence polarisation rises when a labelled molecule tumbles more slowly, as on binding a larger partner.

Assay [14] is described as follows: inhibitors of hydroxyurea-induced Chk1 phosphorylation, primary screen, imaging, HeLa, phospho-Chk1 antibody, percent positive cells (AID 1186). Conditions: hydroxyurea-induced phospho-Chk1 immunofluorescence imaging, higher = more signal.
A short description of assay [15]: inhibitors of hydroxyurea-induced Chk1 phosphorylation, primary screen, imaging, HeLa, phospho-Chk1 nuclear intensity (AID 1187). As to conditions: hydroxyurea-induced phospho-Chk1 immunofluorescence imaging, higher = more signal.

Sequence of Homeobox protein Hox-A13 (Mus musculus) (Q62424 whole entry, looked up): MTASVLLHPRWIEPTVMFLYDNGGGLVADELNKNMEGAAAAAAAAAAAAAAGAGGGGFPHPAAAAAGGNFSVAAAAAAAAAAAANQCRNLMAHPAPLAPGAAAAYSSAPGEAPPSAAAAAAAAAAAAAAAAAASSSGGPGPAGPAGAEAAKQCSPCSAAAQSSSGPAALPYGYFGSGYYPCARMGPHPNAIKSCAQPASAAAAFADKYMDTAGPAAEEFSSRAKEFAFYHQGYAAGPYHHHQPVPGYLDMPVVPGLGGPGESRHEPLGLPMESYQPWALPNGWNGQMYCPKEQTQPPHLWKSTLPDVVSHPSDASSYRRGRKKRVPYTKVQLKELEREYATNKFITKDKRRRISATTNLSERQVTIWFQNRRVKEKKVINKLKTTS
Sequence of Dihydroorotate dehydrogenase (quinone), mitochondrial (Plasmodium falciparum (isolate 3D7)) (Q08210 whole entry, looked up): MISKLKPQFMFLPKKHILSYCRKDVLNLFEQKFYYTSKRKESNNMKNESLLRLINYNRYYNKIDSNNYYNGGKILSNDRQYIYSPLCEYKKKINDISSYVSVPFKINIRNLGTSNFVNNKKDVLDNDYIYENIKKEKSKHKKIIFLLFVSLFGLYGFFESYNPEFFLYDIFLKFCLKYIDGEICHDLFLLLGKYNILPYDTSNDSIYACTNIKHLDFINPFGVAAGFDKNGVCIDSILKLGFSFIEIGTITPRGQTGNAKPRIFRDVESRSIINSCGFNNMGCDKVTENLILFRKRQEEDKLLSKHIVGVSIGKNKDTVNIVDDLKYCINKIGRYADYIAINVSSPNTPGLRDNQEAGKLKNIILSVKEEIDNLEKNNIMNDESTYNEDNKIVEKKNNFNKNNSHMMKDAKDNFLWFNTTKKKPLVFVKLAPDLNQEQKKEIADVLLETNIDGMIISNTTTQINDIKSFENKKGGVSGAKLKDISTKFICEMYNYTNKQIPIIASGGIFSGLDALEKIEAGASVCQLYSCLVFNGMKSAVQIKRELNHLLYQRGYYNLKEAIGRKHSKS
Sequence of E3 ubiquitin-protein ligase XIAP (Homo sapiens) (P98170 whole entry, looked up): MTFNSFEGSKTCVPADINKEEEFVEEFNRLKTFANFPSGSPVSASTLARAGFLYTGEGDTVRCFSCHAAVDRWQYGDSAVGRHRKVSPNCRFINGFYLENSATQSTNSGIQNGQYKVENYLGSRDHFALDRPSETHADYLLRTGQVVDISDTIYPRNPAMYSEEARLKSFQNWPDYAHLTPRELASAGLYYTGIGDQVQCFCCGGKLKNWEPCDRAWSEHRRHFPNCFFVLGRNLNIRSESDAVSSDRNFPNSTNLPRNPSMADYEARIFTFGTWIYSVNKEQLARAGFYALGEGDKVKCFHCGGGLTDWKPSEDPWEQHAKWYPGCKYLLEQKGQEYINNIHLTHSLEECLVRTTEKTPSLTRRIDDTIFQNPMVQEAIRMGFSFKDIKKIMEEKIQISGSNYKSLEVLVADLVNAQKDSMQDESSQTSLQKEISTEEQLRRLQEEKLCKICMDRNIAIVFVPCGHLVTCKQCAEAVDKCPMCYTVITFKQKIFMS

Regarding `COc1ccc(C(O)C2C=CC3C(=O)N(C)C(=O)C3N2N(c2ccccc2)c2ccccc2)cc1` (configuration not stated), the z-score in assay [1] is -0.326; in assay [2], 0.405 (inactive); in [3], -1.61 (inactive); in [5] it was 0.971 (inactive); in assay [6], 0.279 (inactive); in assay [7] it was -0.41 (inactive). For the same molecule, the z-score in assay [8] is 0.0882 (inactive); in assay [9], -1.29; in assay [12] it was -0.459; in assay [13] it was -6.57 (inactive); in assay [14] it was 0.45 (inactive); in [15], -0.508 (inactive). The composite z-score in assay [4] was -0.472 (inactive); in [10], -0.0772; in assay [11] it was 0.195 (inactive); in the assay on XIP peptide (Xip251-270) it was 0.512.

For `CCOC(=O)C1=CCC(c2cc3ccccc3[nH]2)N(CCN2CC(C(=O)OCC)=CCC2c2cc3ccccc3[nH]2)C1` (configuration not stated), the z-score in [1] was -0.474; in [2] it was 0.897 (inactive); in assay [3] it was -1.98 (inactive); in [5], 0.878 (inactive); in [6], 0.614 (inactive); in assay [7], 0.852 (inactive). Besides, the z-score in assay [8] is -0.732 (inactive); in assay [9], -0.458; in assay [12], -1.51; in [13], -3.81 (inactive); in assay [14] it was -0.852 (inactive); in [15], -0.497 (inactive). Further, the composite z-score was 0.268 (inactive) in [4], 1.16 in [10], 0.401 (inactive) in [11] and 0.737 in the assay with XIP peptide (Xip251-270).

Regarding `COc1ccc([Si](C)(C)[C@@H]2[C@@H](CC(=O)N3CCC[C@H]3CO)O[C@]3(C(=O)N(Cc4ccc(N5CCOC5=O)cc4)c4ccccc43)[C@H]2C)cc1`, the z-score in [1] was -1.39; in assay [2] it was -0.793 (inactive); in [3] it was -2.01 (inactive); in [5], 1.06 (inactive); in [6] it was -0.975 (inactive); in assay [7] it was 0.0669 (inactive). Also, the z-score in assay [8] was 0.459 (inactive); in assay [9], -2.98; in [12], 0.309; in assay [13], -3.21 (inactive); in assay [14] it was -1.03 (inactive); in assay [15], -0.48 (inactive). Also, the composite z-score in assay [4] is -2.19 (inactive); in assay [10], 0.0819; in assay [11] it was 0.56 (inactive); in the assay with XIP peptide (Xip251-270), 0.727.

For the molecule `COc1ccc(NN2C(C(O)c3ccc(I)cc3)C=CC3C(=O)N(C4CCCCC4)C(=O)C32)cc1` (configuration not stated), the z-score in assay [1] is 1.59; in [2] it was 0.0997 (inactive); in assay [3], 0.28 (inactive); in assay [5], 0.726 (inactive); in assay [6] it was 0.475 (inactive); in assay [7], -0.558 (inactive). For the same molecule, the z-score in assay [8] was 0.725 (inactive); in assay [9], -0.313; in assay [12] it was -0.684; in assay [13], -3.31 (inactive); in [14], 0.0831 (inactive); in assay [15], -0.481 (inactive). Further, the composite z-score in [4] is 0.526 (inactive); in [10], 0.144; in assay [11], 1.63 (inactive); in the assay on XIP peptide (Xip251-270), 0.618.

For `CC(C)OC(=O)CC(=O)CC(O)c1cccc([N+](=O)[O-])c1` (configuration not stated), the z-score was -0.476 in assay [1]; -3.08 (inactive) in assay [2]; 0.326 (inactive) in [3]; 1.1 (inactive) in assay [5]; -2.42 (inactive) in [6]; 0.704 (inactive) in assay [7]. Moreover, the z-score in [8] is 2 (inactive); in assay [9], 0.083; in [12] it was -0.165; in [13] it was -0.516 (inactive); in assay [14], -0.242 (inactive); in [15], -0.299 (inactive). The composite z-score in [4] was -2.1 (inactive); in assay [10], 0.15; in assay [11], 0.52 (inactive); in the assay on XIP peptide (Xip251-270) it was 0.089.

For `COCCOC(=O)N1C(=O)[C@@]2(c3cc(C#CCCO)ccc31)[C@H](c1ccc(OCCO)cc1)N1[C@H](c3ccccc3)[C@H](c3ccccc3)OC(=O)[C@H]1[C@@H]2C(=O)N1CCCCCCC1`, the z-score in [1] is -0.21; in assay [2], 0.532 (inactive); in assay [3] it was -0.292 (inactive); in [5], 1.68 (inactive); in [6], 1.13 (inactive); in assay [7] it was -0.442 (inactive). The z-score in assay [8] is -0.457 (inactive); in assay [9] it was -0.621; in [12] it was -2.1; in [13] it was -4.34 (inactive); in assay [14] it was 0.197 (inactive); in assay [15], 0.476 (inactive). For the same molecule, the composite z-score in assay [4] is -0.0613 (inactive); in assay [10], 0.152; in [11], 0.788 (inactive); in the assay with XIP peptide (Xip251-270), 0.614.

For the molecule `COC(=O)C[C@H]1O[C@@]2(C[C@@H]1[Si](C)(C)C)C(=O)N(C)c1ccccc12`, the z-score in assay [1] was 0.791; in [2], -3.71 (inactive); in assay [3], 1.41 (inactive); in assay [5], 0.826 (inactive); in assay [6], -3.42 (inactive); in assay [7], 2.3 (inactive). The z-score is 0.92 (inactive) in assay [8]; 0.904 in assay [9]; 0.357 in assay [12]; -0.91 (inactive) in assay [13]; -0.597 (inactive) in assay [14]; -0.0422 (inactive) in [15]. Besides, the composite z-score in assay [4] is -0.655 (inactive); in assay [10], -0.0966; in assay [11], -0.227 (inactive); in the assay with XIP peptide (Xip251-270) it was -0.186.

The record behind these values is PubChem BioAssay.
